{"source": "PubChem BioAssay (NCI)", "note": "About 83,000 compounds went through this panel and 20% of them were active in at least one assay; those are over-represented in the sample as a whole.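 Single-concentration screen, 48 h exposure, 96-well plates. Endpoint: percent growth. Below 10 = active.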 Calls of active or inactive are those of the source.", "data": [{"system": "RXF 393 renal", "assay": "NCI-60 one-dose screen, 48 h (100 = growth as untreated, 0 = no growth, -100 = all killed)", "conditions": "10 µM unless noted", "values": [{"smiles": "COc1cc(-c2nc(-c3nc4cc(C(=O)c5ccccc5)ccc4[nH]3)cc3c2[nH]c2ccccc23)cc(OC)c1OC", "growth": "93.8% (inactive)"}, {"smiles": "COc1cc(C2=NOC(c3cc(OC)c(OC)c(OC)c3)C2)ccc1OCCCCOc1cc2c(cc1OC)C(=O)N1CCC[C@H]1C=N2", "note": "(stereo partly specified)", "growth": "-79% (active)"}, {"smiles": "O=C(CCCCCCc1nc2ccc(Br)cc2[nH]1)NO", "growth": "-78.3% (active)"}, {"smiles": "CCCCOc1ncnc2nc[nH]c12", "growth": "97.7% (inactive)"}, {"smiles": "CC(C)=CCC[C@H](C)c1ccc(C)c2c1OCN(CCO)C2", "growth": "52.4% (inactive)"}, {"smiles": "O=C(Nc1cccc(Cl)c1)Nc1cc(C(F)(F)F)ccc1Cl", "growth": "40.7% (inactive)"}, {"smiles": "CCCCC(CCc1ccccn1)C(=O)c1ccccc1", "note": "(stereo unspecified)", "growth": "109% (inactive)"}, {"smiles": "Nc1cccc(S(=O)(=O)c2cccc(N)c2)c1", "growth": "138% (inactive)"}, {"smiles": "O=C(Nc1ccc2ncnc(Nc3ccc(F)c(Cl)c3)c2c1)c1cccs1", "growth": "-3.16% (active)"}, {"smiles": "O=[N+]([O-])c1ccccc1CN1CCCCC1", "growth": "104% (inactive)"}, {"smiles": "COc1cc2c(cc1OCCCOc1cc3c(cc1OC)C(=O)N1CCC[C@H]1C=N3)C=CC(C)(C)O2", "growth": "94.8% (inactive)"}, {"smiles": "CCCCCCCCCC1=NC(C)(C)CN1C(C)(C)CO", "growth": "167% (inactive)"}, {"smiles": "COCCn1c(Nc2ccc(C(=O)NO)cc2)nc2ccccc21", "growth": "39.1% (inactive)"}, {"smiles": "O=C(CSc1ccc(Cl)cc1)Nc1ccc(-c2nc3ccccc3s2)c(Cl)c1", "growth": "78.7% (inactive)"}, {"smiles": "COc1cc(/C=C2\\C(=O)Nc3ccc(N(C)C)cc32)cc(OC)c1OC", "growth": "-45% (active)"}, {"smiles": "CC(C)(C)NC(=O)C(OC(=O)C1CCc2cc(F)ccc2O1)c1ccccc1Cl", "note": "(stereo unspecified)", "growth": "96.3% (inactive)"}]}]}
